Bioassay records deposited in PubChem by National Center for Advancing Translational Sciences (NCATS).
Shown are actives, neighbours in structure and some others; about 3.1% of the full set was active somewhere.
EPAC2 antag = Validation qHTS for antagonist of cAMP-regulated guanine nucleotide exchange factor 4 (EPAC2); Rap guanine nucleotide exchange factor 4 (Homo sapiens), Q8WZA2; EPAC2 Rap1B BODIPY-GDP exchange, fluorescence; Potency, µM (doses to about 112 µM), inactives show at the highest dose activity, negative = inhibition, hits mostly inhibitors; actives 1.7% (n = 16,000);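 also: 100% = activation by cAMP agonist control; nearly all actives have a fitted effect of over 40% in size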
Target sequence (Q8WZA2 whole entry, looked up): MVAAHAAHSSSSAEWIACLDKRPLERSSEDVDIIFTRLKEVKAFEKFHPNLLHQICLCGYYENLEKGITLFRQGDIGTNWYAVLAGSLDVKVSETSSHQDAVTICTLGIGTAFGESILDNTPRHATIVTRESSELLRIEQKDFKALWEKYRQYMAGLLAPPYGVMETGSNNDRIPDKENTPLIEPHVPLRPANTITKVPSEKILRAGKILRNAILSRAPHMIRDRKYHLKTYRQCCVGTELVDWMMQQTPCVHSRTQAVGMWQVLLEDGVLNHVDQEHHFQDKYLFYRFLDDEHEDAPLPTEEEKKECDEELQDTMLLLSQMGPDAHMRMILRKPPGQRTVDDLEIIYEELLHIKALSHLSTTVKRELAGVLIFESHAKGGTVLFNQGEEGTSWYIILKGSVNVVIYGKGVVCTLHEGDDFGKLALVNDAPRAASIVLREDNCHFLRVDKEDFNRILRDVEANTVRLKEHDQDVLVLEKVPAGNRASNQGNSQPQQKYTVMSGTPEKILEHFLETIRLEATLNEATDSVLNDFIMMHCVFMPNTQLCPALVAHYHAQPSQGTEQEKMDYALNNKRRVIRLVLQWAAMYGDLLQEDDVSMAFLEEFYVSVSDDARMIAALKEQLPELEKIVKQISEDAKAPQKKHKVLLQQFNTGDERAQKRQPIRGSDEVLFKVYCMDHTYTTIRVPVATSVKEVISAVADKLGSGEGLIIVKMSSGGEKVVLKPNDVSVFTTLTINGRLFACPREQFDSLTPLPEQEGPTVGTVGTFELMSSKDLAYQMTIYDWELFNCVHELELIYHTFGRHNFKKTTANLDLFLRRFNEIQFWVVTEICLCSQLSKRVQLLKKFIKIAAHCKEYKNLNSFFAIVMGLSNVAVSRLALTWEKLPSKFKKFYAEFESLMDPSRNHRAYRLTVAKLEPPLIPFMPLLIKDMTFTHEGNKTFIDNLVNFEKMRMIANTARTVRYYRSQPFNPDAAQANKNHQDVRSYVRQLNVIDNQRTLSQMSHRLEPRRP
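Normalized against a 6.5 mM cAMP agonist control, compounds were tested on 100 nM EPAC2 exchanging Rap1B-bound BODIPY-GDP (250 nM) for 50 uM GDP. Fluorescence drop (ex 480, em 540 nm) was tracked at room temperature over 30 min at 5-min intervals.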
EPAC1 agonist = Validation qHTS for agonist of cAMP-regulated guanine nucleotide exchange factor 3 (EPAC1); Rap guanine nucleotide exchange factor 3 (Homo sapiens), O95398; EPAC1 Rap1b BODIPY-GDP exchange, fluorescence; Potency, µM, inactives show max response, positive = active, actives largely listed as activators; actives 1% (n = 16,000); also: nearly all actives have a fitted effect of over 70% in size
Numbers without * were called inactive; i = inactive; ? = inconclusive; ! = not active in a repeat; [ ] = dose if it differs, or a comment. Calls follow the shape of the dose curve; as a rule, active = well fitted curve in the direction sought with a large enough effect; inconclusive = small, poorly fitted or top-dose-only effect, or another doubt; inactive = no such curve, though single readings can be large; an effect the other way counts as inactive or inconclusive. Unless noted, % is scaled to controls: 0 for no effect and ±100 for the full control effect; potency is read from the fitted curve at half-maximal effect.

SMILES | EPAC2 antag | EPAC1 agonist
CC(=O)c1ccc2oc3ccccc3c(=O)c2c1 | 18% | 2%
O=C(/C=C/c1ccc(O)cc1)c1ccc(O)cc1O | ? | -4%
COCCn1c(=O)c(CCc2ccccc2)nc2cnc(Nc3cccc(OC)c3)nc21 | -30% | 112µM*
COc1cc(OC)c(CN2CCOc3ccc(CN4CCC(O)CC4)cc3C2)c(OC)c1 | 12% | -22%
Cc1cc(-c2cc(F)cc3c2OC(CNC(=O)CCn2cncn2)C3)ccc1F (stereo not drawn) | 79µM* | 6%
COc1cccc(Cn2c(=O)c(-c3cn(C)c4ccccc34)nc3cnc(N4CCOCC4)nc32)c1 | 14% | 0%
N[C@H](C(=O)O)[C@@H](O)c1ccc(O)c(O)c1 | 79µM* | ?
C[C@@H]1C[C@H]2[C@@H]3CCC4=CC(=O)C=C[C@]4(C)[C@@]3(F)[C@@H](O)C[C@]2(C)[C@@]1(O)C(=O)COC(=O)c1cccc(S(=O)(=O)O)c1 | 35% | 8%
CCCC(=O)OC[C@@H](OC(=O)CCC)[C@@H](OC(=O)CCC)[C@H](Cn1c2nc(=O)[nH]c(=O)c-2nc2cc(C)c(C)cc21)OC(=O)CCC | 119% | ?
C=C1[C@H](CO)[C@@H](O)C[C@@H]1n1cnc2c(=O)[nH]c(N)nc21 | -3% | -5%
COC(=O)Nc1nc2ccc(C(=O)c3ccccc3)cc2[nH]1 | -11%[56.6 µM] | -26%
CCCCC(CC)CN=C(N)NC(N)=NCCCCCCN=C(N)NC(N)=NCC(CC)CCCC (stereo not drawn) | 56µM* | -49%
O=C(O)c1ccccc1[O-].O=C(O)c1ccccc1[O-].[Zn+2] | 4% | 3%
CC[C@@H](C(=O)O)[C@@H]1O[C@@H]([C@@H](C)[C@H](O)[C@H](C)C(=O)[C@H](CC)[C@H]2O[C@]3(C=C[C@@H](O)[C@]4(CC[C@@](C)([C@H]5CC[C@](O)(CC)[C@H](C)O5)O4)O3)[C@H](C)C[C@@H]2C)[C@@H](C)C[C@@H]1C | 16% | -43%
CO[C@H]1[C@H](NC(=O)c2ccsc2)c2ccccc2C12CCN(Cc1cc3ccccc3o1)CC2 | -10% | 29%
COc1cc2c(cc1OC)-c1cc(=Nc3c(C)cc(C)cc3C)n(C)c(=O)n1CC2 | 14µM*! | ?
Cc1cnc(SCc2ccccn2)nc1C1CCCN(C(=O)c2cccc(-c3cccc(F)c3)c2)C1 (stereo not drawn) | ? | 15%
CN(C)c1ncc2nc(-c3ccc(F)cc3)c(=O)n(CCc3ccccc3)c2n1 | -3% | -38%
Cc1ccc(CN2CCOc3ccc(CN4CCC(O)(c5cccnc5)CC4)cc3C2)cc1 | -20% | -18%
CC1(C)C(\C=C/C=C\C=C/C=C2/N(CCCCS(=O)(=O)O)c3ccc4ccccc4c3C2(C)C)=[N+](CCCCS(=O)(=O)[O-])c2ccc3ccccc3c21 | -28% | ?
CNC(C)CCC=C(C)C (stereo not drawn) | 5% | -14%
CO/N=C(\C(=O)N[C@@H]1C(=O)N2C(C(=O)O)=C(CSc3nc(C)c(CC(=O)O)s3)CS[C@H]12)c1csc(N)n1 | 18% | -8%
CN(C)CCC=C1c2ccccc2COc2ccccc21 | 5% | -4%
COc1cc(-c2ccc(N=Nc3ccc4c(S(=O)(=O)O)cc(S(=O)(=O)O)c(N)c4c3O)c(OC)c2)ccc1N=Nc1ccc2c(S(=O)(=O)O)cc(S(=O)(=O)O)c(N)c2c1O | 28µM*! | 5%
Oc1ccc(Cl)cc1Sc1cc(Cl)ccc1O | 50µM* | -30%
SMILES | EPAC2 antag | EPAC1 agonist
COC(=O)[C@H]1[C@H]2C[C@@H]3c4[nH]c5cc(OC)ccc5c4CCN3C[C@H]2C[C@@H](OC(=O)COc2ccc(OC)cc2)[C@@H]1OC | -2% | 1%
C=CC(C1=CC(=O)C(OC)=CC1=O)c1ccccc1 (stereo not drawn) | 35µM* | 18%
COCCn1c(=O)c(-c2ccc(F)cc2)nc2cnc(Nc3cccc(OC)c3)nc21 | -10% | 22%
CO[C@H]1[C@H](NC(=O)c2ccco2)c2ccccc2C12CCN(Cc1cc(Cl)ccc1O)CC2 | -33% | 19%
C=Cc1c(C)c2cc3nc(cc4[nH]c(cc5nc(cc1[nH]2)C(C)=C5CCC(=O)OC)c(CCC(=O)O)c4C)[C@@]1(C)C3=CC=C(C(=O)OC)[C@H]1C(=O)OC | -4% | -3%
CC[N+](C)(C)c1ccc(/C=C/c2ccnc3ccccc23)cc1 | 45µM* | -130%
CCCN(CCC)c1ccc(/C=C/c2ccnc3ccccc23)cc1 | 262% | 100µM*
COc1ccc(C(=O)N2CCC[C@@]3(CCN(Cc4cc(C(F)(F)F)cc(C(F)(F)F)c4)C3)C2)cc1 | 14µM* | -109%
COc1ccccc1CNc1nc(-c2ccc3c(c2)OCO3)nc2ccccc12 | -23% | 100µM*
COc1ccccc1-c1oc2ccccc2c(=O)c1OC | ? | 5%
Nc1c2ccccc2nc2ccccc12 (tested in a mixture with another compound) | 79µM* | 1%
C[C@@]12C(=O)OC(=O)[C@@]1(C)[C@@H]1CC[C@@H]2O1 | 56µM* | -12%
Cc1ncsc1CCC(=O)N1CCCC(c2nc(-c3ccncc3)ncc2-c2ccccc2)C1 (stereo not drawn) | -18% | -3%
CC(C)(C)NC(=O)[C@H]1CN(Cc2cccnc2)CCN1C[C@@H](O)C[C@@H](Cc1ccccc1)C(=O)N[C@H]1c2ccccc2C[C@H]1O | 25µM* | -54%
O=c1cc(O)cc(/C=C/c2ccc(O)c(O)c2)o1 | -2% | 2%
CC(=O)O[C@@H]1CC2CCC1(C)C2(C)C (stereo partly drawn) | 5% | 6%
O=C1NC(=O)/C(=C/c2ccc3nccnc3c2)S1 | -12% | -8%
Cc1cn2cc(CNC(=O)CN3Cc4ccccc4OC(c4ccccc4F)C3)nc2s1 (stereo not drawn) | -24% | -6%
Clc1ccc(C(Cn2ccnc2)OCc2c(Cl)cccc2Cl)c(Cl)c1 (stereo not drawn) | ? | 40µM*!
CC(C)(C=O)Cc1cc(C(C)(C)C)c(O)c(C(C)(C)C)c1 | ? | 5%
Cc1cc2nc3c(=O)[nH]c(=O)nc-3n(CC(O)C(O)C(O)CO)c2cc1C (stereo not drawn) | i | 35µM*
CCCCCCCCCC[n+]1ccc(/C=C/c2c[nH]c3ccccc23)c2ccccc21 | -9% | -60%
CCCCCCCC/C=C\CCCCCCCC(=O)N[C@@H](CO)Cc1ccc(O)cc1 | 20µM* | -58%
c1ccc(CCNc2nc(-c3ccccc3)cs2)cc1 | -14% | 100µM*
Cc1nn(-c2ccc(F)cc2)c(C)c1CNC(=O)c1ccc(-n2cc(NC(=O)c3ccoc3)cn2)cc1 | -16% | -14%
SMILES | EPAC2 antag | EPAC1 agonist
Cc1ccc(CNc2nc(CN3CCCCC3c3cccnc3)nc3ccccc23)o1 (stereo not drawn) | ? | -9%
Cc1oc(-c2cccc(NC(=O)c3ccccn3)c2)nc1CNC(=O)C#Cc1ccccc1 | -3% | 3%
CCOC(=O)C1=C(C)NC(C)=C(C(=O)OCC)C1c1c(F)c(F)c(F)c(F)c1F | 35µM* | -23%
C=CC(C1=CC(=O)C(OC)=CC1=O)c1ccc(OC)cc1 (stereo not drawn) | ? | -18%
Cn1nccc1C(=O)NCC1CCC2(CCN(Cc3ccc(-c4ccc(Cl)cc4)o3)CC2)O1 (stereo not drawn) | -10% | -4%
Cc1nn(C)c(Cl)c1CN1CCOc2ccc(CN3CCC(Oc4cccnc4)CC3)cc2C1 | -6% | -22%
COc1cccc(-c2nc3cc(SC)ccc3cc2CN(C(=O)c2csc(C)n2)C2CC2)c1 | 16µM* | -2%
NCCC[C@H](N)CC(=O)N[C@H]1CNC(=O)[C@H]([C@H]2C[C@H](O)N=C(N)N2)NC(=O)C(=CNC(N)=O)NC(=O)[C@H](CO)NC(=O)[C@H](CO)NC1=O | -3%[29.6 µM] | 3%
COc1ccc(C(=O)N2CCC3(CCCN(Cc4cc(C(F)(F)F)cc(C(F)(F)F)c4)C3)CC2)cc1 | 35µM* | -78%
CCN1\C(=C/C=C/C=C/c2sc3ccccc3[n+]2CC)Sc2ccccc21 | ? | -136%
